Results on nine molecules are retold here after PubChem BioAssay (NCI).

Among the test systems are MOLT-4 leukemia; SR leukemia; RPMI-8226 leukemia; OVCAR-8 ovarian; OVCAR-5 ovarian; OVCAR-4 ovarian; SK-OV-3 ovarian; OVCAR-3 ovarian; HS 578T breast; NCI/ADR-RES ovarian; T-47D breast; BT-549 breast; MDA-MB-435 melanoma; SW-620 colon; MCF7 breast; HCC-2998 colon; KM12 colon; HCT-116 colon; IGROV1 ovarian.
Holding throughout (assay): NCI-60 one-dose screen, 48 h (100 = growth as untreated, 0 = no growth, -100 = all killed)
Common to all, as to conditions: 10 µM unless noted

Compounds without any hit were thinned out: in the full panel of roughly 83,000, 20% have a hit.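 48-hour exposure, single concentration, 96-well plates; percent growth endpoint where 0 means no net growth. Active: below 10.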 A number with no mark means an inactive call. Activity calls are given as the source filed them.

As to `O=C([O][Hg][CH2]C1COCC([CH2][Hg][O]C(=O)c2ccccc2)O1)c1ccccc1` (stereo not given), the growth is -2.46% (active) in the test with MOLT-4 leukemia; 46.8% in the test with SR leukemia; 71.8% with RPMI-8226 leukemia; 94% with OVCAR-8 ovarian; 134% with OVCAR-5 ovarian; 90.1% with OVCAR-4 ovarian. The growth was 118% with SK-OV-3 ovarian; -94% (active) in the test with OVCAR-3 ovarian; 89.1% with HS 578T breast; 106% in the test on NCI/ADR-RES ovarian; 11.4% with T-47D breast; 97.4% with BT-549 breast. Further, the growth in the test with MDA-MB-435 melanoma is 90.2%; in the test with SW-620 colon it was -91.2% (active); in the test with MCF7 breast it was 20.9%; in the test on HCC-2998 colon, 114%; in the test on KM12 colon it was 102%.
In the case of `O=C1C=C(N2C3C4CCC(C4)C32)C(=O)C=C1c1ccccc1` (stereo not given), the growth with MOLT-4 leukemia was 2.18% (active); in the test on SR leukemia, 0.878% (active); in the test on RPMI-8226 leukemia it was 53.1%; with OVCAR-8 ovarian, 72.4%; in the test with OVCAR-5 ovarian it was 102%; in the test with OVCAR-4 ovarian, 48%. Moreover, the growth in the test with SK-OV-3 ovarian was 88.9%; in the test with OVCAR-3 ovarian it was 74.5%; in the test with HS 578T breast it was 102%; in the test with NCI/ADR-RES ovarian it was 99.4%; in the test on T-47D breast it was 6.64% (active); with BT-549 breast, 93.2%. Moreover, the growth is 99.7% in the test with MDA-MB-435 melanoma; 82.6% in the test with SW-620 colon; 62.4% with MCF7 breast; 85% with HCT-116 colon; 115% with HCC-2998 colon; 102% with KM12 colon.
Regarding `C[C@@H]1CCC2[C@@H](C)[C@H](OC(=O)CCC(=O)NCCNC(=O)Cc3cc(=O)oc4cc(N(C)C)ccc34)O[C@@H]3O[C@]4(C)CC[C@@H]1C23OO4` (stereo not given in full), the growth with MOLT-4 leukemia is 31.3%; in the test on SR leukemia it was -16.8% (active); with RPMI-8226 leukemia, 15.1%; in the test on OVCAR-8 ovarian it was 23.8%; in the test with OVCAR-5 ovarian, 49%; in the test on OVCAR-4 ovarian, 49.1%. For the same molecule, the growth was 92.3% with SK-OV-3 ovarian; 55% in the test with IGROV1 ovarian; 49.5% in the test on HS 578T breast; 16.6% with NCI/ADR-RES ovarian; 41% in the test on T-47D breast; 25.3% in the test on SW-620 colon. The growth in the test with MCF7 breast is 35.9%; in the test on HCT-116 colon it was 10.1%; with HCC-2998 colon it was 50.2%; with KM12 colon, 22.2%.
As to `C#Cc1ccc2c(c1)C(c1ccccc1F)=NCC(=O)N2C`, the growth with MOLT-4 leukemia was 42.8%; in the test with SR leukemia it was 37.8%; with RPMI-8226 leukemia, 71.9%; with OVCAR-8 ovarian it was 63.9%; in the test with OVCAR-5 ovarian, 85.5%; with OVCAR-4 ovarian, 84.9%. Further, the growth was 34% with SK-OV-3 ovarian; 12.1% with OVCAR-3 ovarian; 64.1% in the test with HS 578T breast; 16.6% in the test on NCI/ADR-RES ovarian; 40.9% in the test with T-47D breast; 47.2% in the test with BT-549 breast. The growth was 10.2% in the test on MDA-MB-435 melanoma; 30.3% in the test with SW-620 colon; 19.7% with MCF7 breast; 17.3% in the test on HCT-116 colon; 65.2% with HCC-2998 colon; 27.8% with KM12 colon.
For the molecule `COc1cc2c(cc1OCc1ccccc1)C(CC(C)C)=[N+](C)CC2`, the growth in the test with MOLT-4 leukemia is 91.8%; in the test on SR leukemia it was 89.9%; with RPMI-8226 leukemia, 56.4%; with OVCAR-8 ovarian, 73.5%; with OVCAR-5 ovarian it was 93%; with OVCAR-4 ovarian, 71.5%. Further, the growth was 93.1% in the test with SK-OV-3 ovarian; 65.7% in the test with OVCAR-3 ovarian; 83.1% with HS 578T breast; 101% in the test with NCI/ADR-RES ovarian; 58.4% in the test on T-47D breast; 44% with BT-549 breast. Besides, the growth in the test on SW-620 colon was 93.7%; in the test with MCF7 breast, 73.4%; with HCT-116 colon it was 85.2%; with HCC-2998 colon, 79%; with KM12 colon, 78.8%.
As for `CCCCCCCCOC(=O)CCN1CC1`, the growth in the test on MOLT-4 leukemia was 103%; in the test with SR leukemia it was 101%; in the test on RPMI-8226 leukemia, 103%; in the test with OVCAR-8 ovarian, 102%; with OVCAR-5 ovarian, 104%; in the test on SK-OV-3 ovarian it was 109%. Besides, the growth in the test with IGROV1 ovarian is 115%; in the test with OVCAR-3 ovarian, 108%; with HS 578T breast, 99.6%; with T-47D breast, 108%; in the test with BT-549 breast it was 107%; with MDA-MB-435 melanoma, 105%. Also, the growth with SW-620 colon was 113%; in the test with MCF7 breast, 102%; in the test with HCT-116 colon, 112%; in the test with HCC-2998 colon, 110%; in the test with KM12 colon, 109%.
Regarding `CCCCCCCC[n+]1ccc2ccccc2c1`, the growth in the test with MOLT-4 leukemia was 58%; in the test with SR leukemia it was 47.8%; with RPMI-8226 leukemia it was 13.8%; with OVCAR-8 ovarian, 55.7%; with OVCAR-5 ovarian it was 88.5%; in the test on SK-OV-3 ovarian, 62.9%. In addition, the growth is 64.1% in the test with IGROV1 ovarian; 50.2% in the test with OVCAR-3 ovarian; 76.1% in the test with HS 578T breast; 95.6% in the test with NCI/ADR-RES ovarian; 27.1% with T-47D breast; 32.3% in the test on BT-549 breast. The growth in the test on MDA-MB-435 melanoma was 46.2%; with SW-620 colon it was 75.9%; with MCF7 breast, 41.1%; in the test on HCT-116 colon it was 46.5%; with HCC-2998 colon, 47.4%; with KM12 colon, 46.1%.
As for `O=C(O)C(Cl)(Cl)C(F)(F)F`, the growth in the test with MOLT-4 leukemia was 112%; in the test with SR leukemia it was 122%; with RPMI-8226 leukemia, 108%; with OVCAR-8 ovarian it was 112%; with OVCAR-5 ovarian, 103%; in the test with SK-OV-3 ovarian, 110%. In addition, the growth was 104% in the test on IGROV1 ovarian; 101% with OVCAR-3 ovarian; 95.9% in the test with HS 578T breast; 102% in the test with NCI/ADR-RES ovarian; 106% in the test with T-47D breast; 96.9% in the test with BT-549 breast. Further, the growth in the test on MDA-MB-435 melanoma was 97.7%; in the test on SW-620 colon, 94.7%; in the test on MCF7 breast, 99.6%; in the test with HCC-2998 colon, 99.9%; with KM12 colon, 102%.
For the molecule `C=CC[Se]C(=O)c1ccccc1OC(C)=O`, the growth in the test on MOLT-4 leukemia is 14.7%; in the test on SR leukemia, 6.08% (active); with RPMI-8226 leukemia, -22.8% (active); in the test on OVCAR-8 ovarian, -12.8% (active); with OVCAR-5 ovarian, -32.1% (active); with SK-OV-3 ovarian, -28.8% (active). Further, the growth in the test on IGROV1 ovarian was 18.1%; in the test on HS 578T breast it was -8.17% (active); in the test on NCI/ADR-RES ovarian, 0.132% (active); in the test with T-47D breast it was -9.76% (active); in the test with BT-549 breast it was 28.9%; with MDA-MB-435 melanoma, 28.7%. In addition, the growth in the test with SW-620 colon was 11.1%; with MCF7 breast, -5.53% (active); with HCT-116 colon, 5.71% (active); in the test on HCC-2998 colon it was 6.92% (active); in the test with KM12 colon it was -24.1% (active).
